Reference: ChEMBL document CHEMBL1157539, “Thousands of chemical starting points for antimalarial lead identification” (Nature, 2010)

How the values were obtained:
Assay type in all cases: functional
Plasmodium falciparum [1] = test: GSK_TCMDC: Inhibition of Plasmodium falciparum 3D7 in whole red blood cells, using parasite LDH activity as an index of growth. Test compounds present at 2uM
Plasmodium falciparum [2] = test: GSK_TCMDC: Inhibition of Plasmodium falciparum Dd2 in whole red blood cells, using parasite LDH activity as an index of growth. Test compounds present at 2uM
HepG2 = test: GSK_TCMDC: Percent inhibition of human HepG2 cell line. Test compounds present at 10uM.

Row | SMILES | Inhibition (Plasmodium falciparum [1]) | Inhibition (Plasmodium falciparum [2]) | Inhibition (HepG2)
1 | CC(C)NCC(=O)Nc1cccc(C(=O)Nc2cccc(C(F)(F)F)c2)c1 | 97% | 89% | 6%
2 | CC1CCN(CC[C@H]2CCCN2S(=O)(=O)c2cccc(NC(=O)c3ccc(-c4ccccc4)cc3)c2)CC1 | 87% | 36% | 38%
3 | COc1cc2nc(N3CCC(CCCC4CCNCC4)CC3)nc(NCc3ccccn3)c2cc1OC.O=C(O)C(F)(F)F | 100% | 6% | 2%
4 | O=C(/C=C/c1ccc(Cl)c(Cl)c1)NCCCCCN1CCCN(C(=O)Nc2cc(Cl)nc(Cl)c2)CC1 | 100% | 3% | 8%
5 | N=C(N)NC(=O)Nc1cc(Br)c(Br)c(Br)c1 | 100% | 89% | 0%
6 | COc1cccc(CNC(=O)[C@H]2CNCCN2C(=O)CCCc2ccccc2)c1.O=C(O)C(F)(F)F | 91% | 95% | 56%
7 | NC(=O)c1ccsc1NC(=O)CNC(c1ccccc1)c1ccc(Cl)cc1 (centres undefined) | 83% | 89% | 25%
8 | Cc1ccc(C)c(C2CCN(CCCCNC(=O)c3ccc(NC(=O)c4ccc(Cl)cc4)cc3)CC2)c1 | 94% | 13% | 15%
9 | Cl.OCCNc1nc(Nc2cccc(O)c2)nc2ccccc12 | 96% | 55% | 3%
10 | COc1cc(C2CCCCC2)c(OC)cc1CC1c2cc(O)c(Cl)cc2CCN1C.Cl (centres undefined) | 100% | 100% | 12%
11 | COc1ccc(CN2CCN(CCCCNC(=O)c3ccc(NC(=O)c4ccc(Cl)cc4)cc3)CC2)c(OC)c1 | 94% | 0% | 25%
12 | COc1ccc2[nH]ccc(=NN=Cc3cccc(F)c3)c2c1 | 100% | 65% | 13%
13 | Cl.O=c1n(CC2CCCCC2)c2cc(Cl)cc(OCCNc3ccncc3)c2n1CC1CCCCC1 | 100% | 64% | 2%
14 | CC(C)C[C@H](NC(=O)c1cc2cc(OCCN3CCNCC3)ccc2o1)C(=O)NC1CC[C@@H](C)N(C(=O)Nc2ccc(Cl)cc2)CC1=O.O=C(O)C(F)(F)F (some centres undefined) | 90% | 92% | 0%
15 | O=C(/C=C/c1ccc(Cl)c(Cl)c1)N1CCC(CN2CCC(Cc3cc4ccccc4[nH]3)CC2)CC1 | 96% | 56% | 49%
16 | CN(CCCCCNC(=O)/C=C/c1ccc(Cl)c(Cl)c1)CCCCc1c[nH]c2ccccc12 | 90% | 15% | 17%
17 | O=C(O)C(F)(F)F.Oc1ccc(CCNc2nc(NCc3ccccc3-c3ccc(C(F)(F)F)cc3)nc(N3CCCNCC3)n2)cc1 | 95% | 2% | 12%
18 | N=C(N)Nc1nc(CCCCCCCCc2csc(NC(=N)N)n2)cs1 | 100% | 28% | 27%
19 | CC(C)CNCc1cccc(-c2ccccc2CNC2CCN(Cc3ccccc3)CC2)c1.O=C(O)C(F)(F)F | 100% | 39% | 25%
20 | CCC(C)c1ccc(Nc2nc(C)cc(N(CC)CCCN3CCCCC3)n2)cc1.O=C(O)C(F)(F)F (centres undefined) | 100% | 83% | 55%
21 | CCOc1cc(C(C)C)ccc1C1CCN(CCCCNC(=O)c2ccc(NC(=O)c3ccc(Cl)cc3)cc2)CC1 | 100% | 98% | 32%

Row | SMILES | Inhibition (Plasmodium falciparum [1]) | Inhibition (Plasmodium falciparum [2]) | Inhibition (HepG2)
22 | CCCN1CCN(Cc2ccc(C(=O)Nc3ccc(Cl)cc3)cc2)CC1.O=C(O)C(F)(F)F | 94% | 14% | 48%
23 | COc1ccc2nccc(N3CCC(NCc4ccc5c(n4)NC(=O)CS5)CC3)c2n1 | 100% | 63% | 14%
24 | Oc1ccc(Nc2nc(NCc3ccco3)c3ccccc3n2)cc1 | 100% | 78% | 7%
25 | CCOc1cc(Cc2cnc(N)nc2N)cc(OCC)c1OCC | 97% | 0% | 0%
26 | O=C(Nc1ccc(S(=O)(=O)N2CCCCC2)cc1)c1cc(-c2ccccc2O)n[nH]1 | 94% | 81% | 13%
27 | CC1(CCCCN2CCC(c3c[nH]c4cnccc34)CC2)C(=O)Nc2cccc(Cl)c21 (centres undefined) | 100% | 0% | 26%
28 | CCCCCN1CCC(NC(=O)c2ccc(C(=O)Nc3ccc(C(C)C)cc3)cc2)C1.O=C(O)C(F)(F)F (centres undefined) | 95% | 17% | 38%
29 | N#CCCn1nc(-c2ccc(Cl)cc2)c2c(c1=O)CCCC2 | 94% | 32% | 0%
30 | CN1CCCN(Cc2ccc(-c3cccc(NC(=O)c4ccc(F)cc4)c3)cc2)CC1.O=C(O)C(F)(F)F | 89% | 8% | 29%
31 | Cc1cc(=NN=Cc2ccccc2Cl)c2cccc(C)c2[nH]1 | 97% | 98% | 10%
32 | O=C(NCCCCN1CCN(CC=Cc2ccccc2)CC1)c1ccc(NC(=O)c2cc(Cl)cc(Cl)c2)cc1 | 100% | 63% | 26%
33 | COc1cccc(C(=O)NCCOc2ccccc2)c1Oc1ccccc1 | 98% | 98% | 14%
34 | Cl.Oc1cccc(Nc2nc(NCC3CCCO3)c3ccccc3n2)c1 (centres undefined) | 100% | 87% | 0%
35 | O=C(Cc1c[nH]cn1)Nc1ccc(-c2ccc(-c3nc4cc(F)ccc4[nH]3)cc2)cc1 | 100% | 91% | 39%
36 | CCCCC(=O)NC(c1cccs1)c1cc(Cl)c2cccnc2c1O (centres undefined) | 93% | 90% | 50%
37 | CCC1CCc2cc(N)cc(-c3nc4c(c(C)nn4CC)c(=O)[nH]3)c2O1 (centres undefined) | 86% | 42% | 0%
38 | O=C(O)C(F)(F)F.O=C1CCCN1CCCNCc1ccc(-c2ccc(-c3nc4cc(C(F)(F)F)ccc4[nH]3)s2)cc1 | 100% | 96% | 9%
39 | CCCCN(CCCC)CCNC(=O)c1cccc(NC(=O)N2CCc3cc(SC)c(C(F)(F)F)cc32)c1 | 96% | 32% | 15%
40 | CCc1cn2c3c(cc(C(=O)N[C@@H](Cc4ccccc4)[C@H](O)CNC(C)(C)c4cccc(OC)c4)cc13)N(C)S(=O)(=O)C2.O=CO | 98% | 99% | 27%
41 | COc1ccc(NC(=O)CCNc2cc(C)nc(NCc3cccc(C)c3)n2)cc1.O=C(O)C(F)(F)F | 100% | 25% | 14%
42 | Cc1ccc(NC(=O)NC2CCN(c3ccnc4ccccc34)C2)cc1.O=C(O)C(F)(F)F (centres undefined) | 99% | 48% | 7%

Row | SMILES | Inhibition (Plasmodium falciparum [1]) | Inhibition (Plasmodium falciparum [2]) | Inhibition (HepG2)
43 | COc1ccc(CCN(C)CCOc2ccc(NC(=O)c3ccc([N+](=O)[O-])c4c(=O)c5ccccc5[nH]c34)cc2)cc1OC | 91% | 25% | 38%
44 | Nc1cccc(CNCc2ccc(-c3cccc(-c4nc5cc(F)ccc5[nH]4)c3)cc2)c1.O=C(O)C(F)(F)F | 100% | 94% | 36%
45 | O=C(/C=C/c1ccc(Cl)c(Cl)c1)NCCCCCN1CCCN(C(=O)Nc2cc(Cl)cc(Cl)c2)CC1 | 96% | 4% | 53%
46 | Cl.O=c1cc(NCCCNCc2sc(Br)nc2Br)[nH]c2ccccc12 | 92% | 44% | 1%
47 | CCc1cc(Br)c2c(c1)C(NCCCNc1cc(=O)c3ccccc3[nH]1)CCN2 (centres undefined) | 94% | 20% | 13%
48 | O=C(Nc1cc(C(F)(F)F)cc(C(F)(F)F)c1)NC(CCCN1CCC2(CC1)OCc1ccccc12)c1ccc(Cl)c(Cl)c1 (centres undefined) | 94% | 87% | 26%
49 | Cl.Oc1ccc2c(c1NCC1CCCCC1)CCCC2 | 99% | 99% | 11%
50 | O=C(/C=C/c1c(Cl)cccc1Cl)NC1CCC(CN2CCC(Cc3cc4ccccc4[nH]3)CC2)CC1 (centres undefined) | 91% | 17% | 97%
51 | CC(=O)Nc1[nH]c(-c2ccccc2)nc1C(N)=O | 99% | 0% | 10%
52 | CC[C@H]1CN(C/C=C/c2ccc(OC)cc2)CC[C@H]1CCCc1ccnc2ccc(O)cc12 | 99% | 72% | 24%
53 | CC(=NNC(=N)N)c1ccc2c(c1)Cc1ccccc1-2.Cl | 100% | 10% | 44%
54 | COc1ccc(-c2cnc3[nH]cc(-c4ccc(CCC(=O)O)cc4)c3c2)cn1.O=C(O)C(F)(F)F | 98% | 95% | 25%
55 | Cc1c(S(=O)(=O)Nc2ccc3nccc(N4CCN[C@H](C)C4)c3c2)sc2ccc(Cl)cc12.Cl | 96% | 0% | 16%
56 | COc1ccc(NC(=O)Nc2ccc(Nc3nc(C)cc(N4CCCC4)n3)cc2)cc1 | 100% | 100% | 14%
57 | Cc1ccc(Nc2ccnc3cc(-c4nccs4)ccc23)cc1C(O)c1ccccc1.Cl (centres undefined) | 85% | 83% | 23%
58 | COc1ccc2ncc(F)c(CCN3CCC(NCc4cc5c(cn4)OCCS5)CC3)c2c1.Cl | 89% | 40% | 4%
59 | CNC(=O)c1ccccc1Nc1nc(Nc2ccc(N3CCN(C)CC3)nc2)ncc1C.Cl | 92% | 50% | 75%
60 | COc1ccc2nc(C)cc(N/N=C/C=C/c3ccccc3)c2c1 | 100% | 100% | 27%
61 | COc1cc(C(F)(F)F)cc2[nH]c(CNCCCNc3nc4ccccc4[nH]3)cc12 | 100% | 2% | 59%
62 | COc1ccc(OC)c2c1CC1NCC2c2c(OC)ccc(OC)c21.Cl (centres undefined) | 99% | 3% | 2%
63 | CN1CCCN(Cc2ccc(-c3ccc(NC(=O)c4ccc(Cl)cc4)cc3)cc2)CC1.O=C(O)C(F)(F)F | 96% | 67% | 58%
